DAX1 inh-1 – inhibitors of DAX1 repression of SF-1 activated StAR promoter; inhibition, % at 6.8 µM; AID 652010; actives 1.1% (n = 370,000); HEK293T StAR-luciferase reporter, SF-1/DAX-1 repression relief;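 active = inhibition above the mean over all tested compounds plus 3 SD, cut at about 3.6% in these data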;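 note: 0% = DAX-1 cells with DMSO and 100% = cells lacking DAX-1 with DMSO; higher inhibition means more luminescence from relief of DAX-1 repression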
hgDAF12 agonist – activates the H. glycines DAF-12 receptor ligand-binding domain; activation, % at 6.8 µM; HEK293 GAL4-hgDAF12 UAS-luciferase reporter, agonist luminescence; normalized to butyrate control; actives 1.8% (n = 370,000); AID 687014;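 active = activation above a cutoff set at the mean of all screened compounds plus 3 SD, cut at about 10% in these data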;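 note: 0% = DMSO wells and 100% = sodium butyrate wells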
DAX1 inh-2 – NR0B1 (DAX1) inhibition; P51843; HEK293 Gal4-DAX1 luciferase reporter, luminescence; actives 0.99% (n = 340,000); inhibition, % at 6.75 µM; AID 504766;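 active = inhibition above the mean over all tested compounds plus 3 SD, cut at about 4.2% in these data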;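 note: 0% = DAX1-transfected cells with DMSO and 100% = empty-vector control cells with DMSO; inhibition shows as a rise in luminescence from relieved DAX1 repression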
Target sequence (P51843 207-470 limits assumed): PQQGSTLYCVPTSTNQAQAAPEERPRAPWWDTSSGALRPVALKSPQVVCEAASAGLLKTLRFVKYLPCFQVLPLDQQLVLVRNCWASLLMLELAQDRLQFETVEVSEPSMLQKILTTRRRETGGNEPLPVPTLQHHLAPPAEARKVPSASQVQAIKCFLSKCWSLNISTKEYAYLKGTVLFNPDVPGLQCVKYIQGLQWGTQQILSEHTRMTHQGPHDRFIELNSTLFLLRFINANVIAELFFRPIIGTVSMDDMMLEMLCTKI
ssDAF12 agonist – activates DAF-12 receptor from parasite S. stercoralis; HEK293 ssDAF-12/GRIP1 lit1-tk-luc reporter, luminescence; % of 3 µM dafachronic acid response; activation, % at 6.8 µM; actives 1% (n = 370,000);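 active = activation above the mean over all tested compounds plus 3 SD, cut at about 0.9% in these data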;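 note: 0% = DMSO-only wells and 100% = 3 µM delta7-dafachronic acid wells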
hcDAF-12 act – activates DAF-12 receptor from parasite H. contortus. activation, % at 6.8 µM. HEK293 hcDAF-12 lit1-tk-luc reporter, luminescence; 0% DMSO, 100% Δ7-dafachronic acid. AID 652067. actives 1.4% (n = 370,000);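 active = activation above the mean of all tested compounds plus 3 SD, cut at about 5.5% in these data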;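 note: 100% = response to 3 µM Δ7-dafachronic acid high control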
Numbers without * were called inactive; / = no result shown. Only some compounds are listed: those with a hit (about 4.1% of all), similar ones and a draw of the others.

SMILES | DAX1 inh-1 | hgDAF12 agonist | DAX1 inh-2 | ssDAF12 agonist | hcDAF-12 act
CCc1ccc(C2C(C(=O)O)c3ccccc3C(=O)N2C)cc1 (stereo unspecified) | 0 | 0 | 1 | -1 | 0
COCCN(C(=O)CSc1nc2ccccc2s1)c1c(N)n(Cc2ccccc2)c(=O)[nH]c1=O | 1 | 1 | 3 | 0 | 6.5*
COCCNC(=O)COC(=O)C1=Cc2ccccc2OC1 | 0 | -2 | 4.7* | 0 | 0
CC(C)c1ccc(NC(=O)Nc2nc(CN)cs2)cc1 | 2 | 12* | / | -1 | 1
CC(C)(C)n1ncc2c(=O)n(CC(=O)c3ccc(Cl)cc3)cnc21 | 2 | 12* | 2 | 0 | 3
CCOC(=O)C(c1ccccc1)C(Nc1ccc(Cl)c(Cl)c1)c1ccccn1 (stereo unspecified) | 0 | 0 | / | 1.0* | 1
CCNC(=S)NNC(=O)CSc1nc2ccccc2c(=O)n1-c1ccc(Cl)cc1 | -1 | 5 | / | -1 | -1
O=c1[nH]c2cccnc2c2ccsc12 | 0 | -2 | 5.9* | 0 | 0
CC1=NN(C(N)=S)C(=O)C1N=Nc1ccc(C)c(Br)c1 (stereo unspecified) | 1 | 8 | 2 | 0 | 6.1*
Cc1ccc(-c2cc(C(=O)N=Nc3c(O)[nH]c4ccccc34)[nH]n2)cc1C | 1 | 0 | / | -1 | -4
COc1ccc(OCCOc2ccccc2[N+](=O)[O-])cc1 | 2 | 8 | 1 | 1.2* | 1
Cc1cc(C(=O)COC(=O)c2ccc(N)c([N+](=O)[O-])c2)c(C)n1Cc1ccc2c(c1)OCO2 | 0 | -1 | 0 | -1 | 1
Cc1ccc(OC2CCN(C(=O)[C@@H](Cc3ccccc3)NC(=O)[C@H]3O[C@@H](n4ccc(=O)[nH]c4=O)[C@H](O)[C@@H]3O)CC2)cc1 | 1 | 0 | / | -1 | -1
O=C1NC[C@H](CCCCN2C[C@H](Cc3ccccc3)N(CCC3CCCCC3)C(=O)C2=O)N(CC2CCCCC2)C1=O | -1 | 3 | / | -1 | 0
COC(=O)C[C@@H]1CC[C@H]2[C@@H](COc3ccc(NC(=O)Nc4ccccc4C)cc3C(=O)N2C)O1 | 0 | -1 | / | -1 | 0
Cc1ccc2nc(-c3ccccc3)c(CN3CCSCC3)n2c1 | -1 | 2 | -1 | -2 | -2
O=C(NNC(=O)c1cccs1)c1csc(N2CCOCC2)n1 | 0 | 2 | 0 | 1.2* | -1
O=[N+]([O-])c1cccc(S(=O)(=O)NCCCn2ccnc2)c1 | 0 | -1 | 1 | 0 | -1
Cc1cc(C)nc(NC(=O)CSc2nn(-c3ccccc3)c(=S)s2)n1 | 1 | 0 | 9.1* | -1 | -1
COc1ccc(-c2nc3c4ccccc4ccn3c2Cc2ccc(C)cc2)cc1OC | -2 | 3 | / | 0 | 6.3*
C[C@@H]1CCCCO[C@H](CN(C)C(=O)Nc2ccc(C(F)(F)F)cc2)[C@@H](C)CN([C@H](C)CO)C(=O)c2cc(NC(=O)Nc3ccc4c(c3)OCO4)ccc2O1 | 1 | 1 | / | -1 | -2
CCc1ccc(NC(=O)c2ccccc2Br)cc1 | 3 | 12* | 5.9* | 0 | 2
Cc1cc(NC(=O)C2CC2)n(-c2nc3ccccc3s2)n1 | -1 | 10 | 0 | 0 | 5.6*
O=C1C=CC2=C3c4cc(O)c(O)cc4CC3(O)COC2=C1O (stereo unspecified) | 1 | -2 | 5.2* | -1 | 0
CC1CCN(C(=O)CSc2nnc(Cc3cc(=O)[nH]c(=O)[nH]3)n2-c2ccc(Cl)cc2)CC1 | 0 | 1 | 5.3* | -1 | 0
SMILES | DAX1 inh-1 | hgDAF12 agonist | DAX1 inh-2 | ssDAF12 agonist | hcDAF-12 act
Cc1ccc(C(=O)NCCCc2ccccc2)s1 | 1 | 10 | 3 | 0 | 6.2*
O=C(CNC(=O)c1ccccc1Cl)c1ccccc1 | 1 | 13* | 4 | 0 | 2
Cc1ccc(-c2nnc(-c3ccccc3)o2)cc1 | 3 | 12* | 1 | 0 | 4
O=C(COc1ccccc1Cl)NC(=S)N1CCc2ccccc21 | 1 | 2 | 0 | -1 | 5.9*
COC(=O)c1cc(-c2ccc(OC)cc2)n[nH]1 | 0 | 11* | 2 | -1 | 0
Cc1ccc(S(=O)(=O)N2CCCC(C(=O)NCc3ccco3)C2)cc1 (stereo unspecified) | 1 | -5 | / | -1 | -2
COc1cccc(-c2cc(C(=O)Nn3cnnc3)c3ccccc3n2)c1 | 1 | 0 | -1 | 0 | 6.0*
O=C(NNC(=O)c1ccc(NC(=O)C2CC2)cc1)c1ccc(F)cc1 | 2 | 2 | 1 | -2 | -1
O=C(N/N=C/c1c[nH]c2ccccc12)c1ccccc1 | 0 | 5 | 6.1* | 0 | 2
COC(=O)CC1C(=O)NCCN1C(=O)CSc1nc2ccccc2s1 (stereo unspecified) | 1 | -1 | 1 | 1.2* | 4
O=C(NC1CCCCN(Cc2cccc(Cl)c2)C1=O)c1cccc([N+](=O)[O-])c1 (stereo unspecified) | 1 | -1 | / | -1 | -2
COc1ccccc1-c1cccc2c3c([nH]c12)[C@@H]1C[C@H]2[C@@H](CN1CC3)[C@H](C)ON2C | 0 | 1 | / | -1 | -1
COC(=O)c1cccc(N2C(=O)C[C@](Sc3ccc(OC)cc3)(C(=O)N3CCOCC3)[C@H]2c2ccc(OC)cc2)c1 | -1 | 2 | / | -1 | -2
CCCCS(=O)(=O)N1CCCc2nc(C)c(C)cc21 | 1 | 3 | / | -1 | 0
O=C(O)c1cc(NC(=O)C2CCCO2)cc(C(=O)O)c1 (stereo unspecified) | 0 | 2 | 0 | -1 | 2
Cc1cc([N+](=O)[O-])nn1CCCC(=O)NC1CCCCC1 | 0 | 0 | 8.3* | -2 | -1
Cc1ccccc1C(=O)Nc1ccc(Cl)cn1 | 1 | 10 | 3 | -1 | 2
COC(=O)c1ccc(COc2ccc(CNCc3ccc(Cl)cc3)cc2)cc1 | 0 | 12* | 1 | -1 | 1
CCOC(=O)c1sc(-c2ccc(F)cc2)cc1N | 3 | 9 | 0 | -2 | 0
CCOc1ccc(N(C(C)C(=O)N2CCCCCC2)S(C)(=O)=O)cc1 (stereo unspecified) | 0 | -3 | 4 | 1.5* | -2
COc1ccc(NC(=O)c2csc3c2CCCCC3)c(OC)c1 | 0 | 1 | 1 | -1 | 3
Cc1cccc(N2CC(=O)N(c3cccc(C)c3)CC2=O)c1 | -1 | -2 | 0 | -1 | 0
Fc1ccc(-c2nc3c4ccccc4ccn3c2CC2CCCCC2)cc1 | 2 | 4 | / | 1.6* | 6.4*
CCOc1cc(S(=O)(=O)n2cnc(C)c2)ccc1Cl | -1 | -2 | 4.5* | -1 | 0
CCCC(=O)OCC(=O)Nc1ccc(N=Nc2ccccc2)cc1 | 3 | 11* | 3 | 0 | 5.7*
O=C(NCCCN1CCCC1=O)c1cccc(S(=O)(=O)N2CCCCC2)c1 | 4.4* | 3 | 0 | -1 | 3
CC(C)c1ccc(-c2nc3ccccc3s2)cc1 | -3 | -15 | -5 | -4 | -7
CC(=O)Nc1cccc(-c2nc3ccccc3s2)c1 | 2 | 11* | 0 | 0 | 1
CCc1cc(=O)oc2cc(OCC(=O)N3CCC(C(=O)O)CC3)ccc12 | -1 | 7 | 4.6* | -1 | 0
